Assay results taken from PubChem BioAssay.
Unmarked numbers belong to inactive results. Activity calls are given as the source filed them. Cut-off read from the data, not from the text of the source, unless noted: active = inhibition above about 36%; inactive = the rest.

Key:
[1] = test system: transactivating tegument protein VP16 (Human herpesvirus 1); assay: compounds suppressing VP16-driven luciferase signal – cell-based, luminescence, single concentration, counter-screen for SRC2 inhibitor project (AID 652007); details: cell-based VP16 transactivation luciferase reporter, at 8.9 µM, stronger effect = higher value
[2] = target: Nuclear receptor coactivator 2 (Homo sapiens) (UniProt Q15596); assay: inhibition of GAL4-SRC2 driven luciferase expression – cell-based, luminescence, HEK293, triplicate, confirmation (AID 652008;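 active = mean inhibition above 46.5%, the solvent-only control mean plus 3 SD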;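 note: 0% = DMSO-treated cells and 100% = Gossypol at 36 µM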); details: HEK293 GAL4-SRC2 luciferase reporter, at 8.9 µM, stronger effect = higher value
Nuclear receptor coactivator 2 (Homo sapiens), sequence (Q15596 whole entry, looked up, the tested form may be a part): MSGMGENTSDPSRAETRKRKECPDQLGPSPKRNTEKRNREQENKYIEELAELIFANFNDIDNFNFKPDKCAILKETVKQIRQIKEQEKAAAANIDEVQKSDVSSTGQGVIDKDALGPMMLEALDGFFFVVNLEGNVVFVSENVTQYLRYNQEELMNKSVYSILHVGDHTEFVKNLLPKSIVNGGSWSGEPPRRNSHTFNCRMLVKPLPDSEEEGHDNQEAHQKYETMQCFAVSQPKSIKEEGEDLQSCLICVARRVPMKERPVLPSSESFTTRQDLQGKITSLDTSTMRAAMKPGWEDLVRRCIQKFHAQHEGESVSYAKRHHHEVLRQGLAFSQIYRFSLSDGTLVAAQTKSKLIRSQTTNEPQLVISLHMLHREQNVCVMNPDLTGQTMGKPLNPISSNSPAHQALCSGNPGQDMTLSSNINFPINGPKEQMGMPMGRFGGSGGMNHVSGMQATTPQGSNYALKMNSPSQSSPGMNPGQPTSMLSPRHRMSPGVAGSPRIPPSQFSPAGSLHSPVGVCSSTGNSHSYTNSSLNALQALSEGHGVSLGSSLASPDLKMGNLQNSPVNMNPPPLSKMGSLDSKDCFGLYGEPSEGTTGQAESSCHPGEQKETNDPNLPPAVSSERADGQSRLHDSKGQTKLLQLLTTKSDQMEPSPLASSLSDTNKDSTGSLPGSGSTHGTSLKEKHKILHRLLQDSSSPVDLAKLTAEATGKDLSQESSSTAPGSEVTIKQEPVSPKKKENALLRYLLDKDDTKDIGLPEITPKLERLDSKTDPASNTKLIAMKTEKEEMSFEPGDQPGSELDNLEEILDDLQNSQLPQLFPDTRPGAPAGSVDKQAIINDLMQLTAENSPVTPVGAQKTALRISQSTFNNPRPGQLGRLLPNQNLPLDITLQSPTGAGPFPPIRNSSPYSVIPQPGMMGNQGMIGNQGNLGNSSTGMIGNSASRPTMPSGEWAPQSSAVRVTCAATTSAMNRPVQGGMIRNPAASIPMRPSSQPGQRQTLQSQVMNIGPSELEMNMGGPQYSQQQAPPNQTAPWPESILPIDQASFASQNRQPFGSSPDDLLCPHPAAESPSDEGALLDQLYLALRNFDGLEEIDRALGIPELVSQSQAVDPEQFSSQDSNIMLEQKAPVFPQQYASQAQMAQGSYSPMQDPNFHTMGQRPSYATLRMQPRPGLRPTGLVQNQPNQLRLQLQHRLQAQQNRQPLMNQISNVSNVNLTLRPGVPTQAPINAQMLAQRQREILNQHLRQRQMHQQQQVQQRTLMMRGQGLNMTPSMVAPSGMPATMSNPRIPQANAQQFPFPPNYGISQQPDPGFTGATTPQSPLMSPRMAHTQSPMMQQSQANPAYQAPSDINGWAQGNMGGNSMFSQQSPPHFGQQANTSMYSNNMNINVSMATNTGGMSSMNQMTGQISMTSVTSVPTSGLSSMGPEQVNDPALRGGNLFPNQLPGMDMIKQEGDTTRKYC

SMILES	inhibition [1]	inhibition [2]
CN(C)c1ccc(C2Nc3ccccc3C(=O)N2CCCN2CCOCC2)cc1 (configuration not stated)	-12.2%	2.92%
C=C(C)C(=O)OC1(C(F)(F)F)Oc2cc(C)ccc2NC1=O (configuration not stated)	-6.48%	17.5%
COc1ccccc1CNS(=O)(=O)c1ccc(-c2cc(C)no2)cc1	-13%	-7.27%
CN(/C(=N\S(=O)(=O)c1ccccc1)c1ccccc1)c1ccc(O)cc1	-3.87%	-40.4%
Cn1c(=O)c2c(ncn2CCOc2cccc(Br)c2)n(C)c1=O	2.33%	2.64%
CCCCc1ccc(N/C(N)=N/c2nc(C)cc(C)n2)cc1	30.2%	32.1%
C=CCN(CC#CCN(C)C(=O)c1cccn1C(=O)OC(C)(C)C)Cc1ccc(OC)cc1OC	-6.71%	-1.62%
CC(=O)Nc1ccc(NC(=O)c2cc(=O)c3ccccc3o2)cc1	-12.5%	-8.33%
CCN(CC)S(=O)(=O)c1ccc(C)c(NC(=S)NC2CCCCC2)c1	8.38%	-9.1%
CCCc1cc(=O)n2nc(N3CCC(C(=O)N4CCN(c5cccc(OC)c5)CC4)CC3)sc2n1	-1.33%	17.2%
COCc1ccc(C(=O)N2CCC(CCC(=O)Nc3cccc(C)c3)CC2)s1	27.4%	46.9% (active)
CC(=O)Nc1c([N+](=O)[O-])cc(C)c(Cl)c1[N+](=O)[O-]	-10.7%	3.8%
Cc1ccc(N(C)C(=O)c2cc(S(=O)(=O)N3CCCCC3)c[nH]2)cc1	1.11%	15.4%
Cn1cc(CN2CCN(CCO)CC2)c(-c2ccc(Oc3ccccc3)cc2)n1	-9.32%	7.36%
C[C@@H]1CN([C@H](C)CO)C(=O)c2cc(NC(=O)Nc3ccc(C(F)(F)F)cc3)ccc2O[C@H]1CN(C)S(=O)(=O)c1ccccc1	18.9%	32.9%
COc1cc(/C=C2\CC/C(=C\c3cc(OC)c(O)c(OC)c3)C2=O)cc(OC)c1O	-70.7%	-13%

SMILES	inhibition [1]	inhibition [2]
CC(=O)c1ccc(OCCCC(=O)N2CCN(S(=O)(=O)c3ccc(C)cc3C)CC2)cc1	7.87%	0.39%
CCOC(=O)C1=CCN(S(=O)(=O)c2ccc(C)cc2)C1c1ccccc1F (configuration not stated)	-19.3%	-7.88%
CCN(CC)C(=O)C1CCCN(c2ncnc3c2cnn3-c2ccc(Cl)cc2)C1 (configuration not stated)	-32.6%	58.8% (active)
CCOC(=O)C1=C[C@@H](C(C)(C)C)N(S(=O)(=O)c2ccc(C)cc2)[C@H]1c1ccc(Cl)c(Cl)c1	7.53%	17.4%
CN(C)Cc1ccc(-c2nc3cccc4c3n2CCNC4=O)cc1	-27.9%	6.56%
O=c1[nH]nc(Sc2ncnc3sccc23)n1CCc1ccccc1	14.9%	47.5% (active)
Cc1nc(SCCC(=O)O)c2cc(-c3ccccc3)sc2n1	48.6% (active)	80.1% (active)
CCn1ccnc1CNC(=O)C1CCC(=O)N(Cc2ccccc2F)C1 (configuration not stated)	-4.87%	-23.7%
CCC(=O)N1N=C(c2cccs2)CC1c1ccc(C)cc1 (configuration not stated)	-15.8%	-13.8%
CCN1CCN(Cc2ccc(NC(=O)c3cccc(-c4ccc5nc(NC(=O)C6CC6)sc5n4)c3)cc2C(F)(F)F)CC1	24.5%	58.1% (active)
COc1ccc(NC(=O)C2(C)Cc3c(-c4cccc(C(F)(F)F)c4)ccnc3O2)cn1 (configuration not stated)	-0.87%	-0.12%
COc1ccc(-n2nc3cc(C)c(N)c(Br)c3n2)cc1	-67.1%	-140%
Cc1c(NC(=O)COC(=O)C23CC4CC(CC(O)(C4)C2)C3)c(=O)n(-c2ccccc2)n1C	2.86%	3.79%
CCCC(=O)Nc1cccc(NC(=O)c2ccccc2Br)c1	-0.46%	-17.8%
[2H]C(CCOS(N)(=O)=O)c1ccc(C(C)(C)C)cc1 (configuration not stated)	13.7%	41.4%
